# Source: PubChem BioAssay
# TRHR ag: qHTS for Small Molecule Agonists and Allosteric Enhancers of Human TRH Receptor: Primary Screen for Agonists. actives 0.18% (n = 360,000). activation, % at 2 µM. TRHR cells, calcium flux fluo-8, FDSS agonist mode. Thyrotropin-releasing hormone receptor (Homo sapiens), P34981. AID 493084, 2011; in the data active = activation above about 30%; also: 0% is about no effect
# Target sequence (P34981 whole entry, looked up): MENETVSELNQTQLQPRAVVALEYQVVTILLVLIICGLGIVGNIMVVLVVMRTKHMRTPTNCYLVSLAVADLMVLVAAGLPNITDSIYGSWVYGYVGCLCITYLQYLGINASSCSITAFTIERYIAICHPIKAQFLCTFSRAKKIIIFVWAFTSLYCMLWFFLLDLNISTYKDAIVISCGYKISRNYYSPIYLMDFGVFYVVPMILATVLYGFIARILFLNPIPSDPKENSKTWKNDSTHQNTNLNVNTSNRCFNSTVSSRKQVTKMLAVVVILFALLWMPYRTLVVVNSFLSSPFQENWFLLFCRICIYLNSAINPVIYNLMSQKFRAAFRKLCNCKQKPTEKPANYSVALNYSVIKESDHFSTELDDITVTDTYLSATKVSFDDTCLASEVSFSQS
#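 TRHR-expressing cells, plated overnight in medium with 10% serum, were loaded with fluo-8 calcium dye at room temperature. After a 10 s baseline, library compound was pin-added and calcium release was recorded kinetically (ex 480/em 530) as agonist response.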
# TRPML1 ag: qHTS for Agonists of the Human Mucolipin Transient Receptor Potential 1 (TRPML1); Mucolipin-1 (Homo sapiens), Q9GZU1; TRPML1-expressing cells, Ca2+ dye fluorescence, FDSS; activation, % (no concentration beside the values); actives 0.12% (n = 410,000); AID 624414, 2012; in the data active = activation above about 50%; inconclusive = mostly about 30% to 49%; also: 0% is about no effect
#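 Agonist activity was taken from a 110 s kinetic Ca2+ dye read on the FDSS after pinning compounds onto TRPML1-DL cells. The cells were seeded at 1,500/well with Tet inducer, incubated about 16 h, then dye-loaded at room temperature.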
# TRPV1 potentiator: HTS Assay for Compounds that Act as Potentiators of the Vanilloid Receptor 1 | Transient receptor potential cation channel subfamily V member 1 (Homo sapiens), Q8NER1 | TRPV1-expressing cells, Fluo-8 calcium influx, capsaicin EC20 potentiation | potentiation, % at 8.33 µM | actives 0.02% (n = 320,000) | AID 540277, 2011; in the data active = potentiation above about 80%; inconclusive = between about 30% and that limit; also: 0% is about no effect
#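 Fluo-8 calcium influx in TRPV1-expressing cells, kinetic read (ex 480/em 520 nm). Compound added and read 3 min for agonist activity, followed by capsaicin at EC20 final and 2 min further read for enhancement.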
# TRHR enhancer: qHTS for Small Molecule Agonists and Allosteric Enhancers of Human TRH Receptor: Primary Screen for Enhancers | Thyrotropin-releasing hormone receptor (Homo sapiens), P34981 | TRHR cells, fluo-8 calcium fluorescence, EC20 TRH enhancement | enhancement, % at 2 µM | actives 0.66% (n = 360,000); in the data active = enhancement above about 30%; also: 0% is about no effect
#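 TRHR-expressing cells loaded with fluo-8 calcium dye were read kinetically (ex 480/em 530) during compound addition, then stimulated with an EC20 of TRH (10 nM final). Enhancement of the Gq-mediated intracellular calcium response was scored.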
# TRPV1 agonist: HTS Assay for Compounds that Act as Agonists of the Vanilloid Receptor 1; activation, % at 8.33 µM; TRPV1-expressing cells, Fluo-8 calcium influx, agonist mode; actives 0.19% (n = 320,000); Transient receptor potential cation channel subfamily V member 1 (Homo sapiens), Q8NER1; in the data active = activation above about 80%; inconclusive = between about 30% and that limit; also: 0% is about no effect
#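 Fluo-8 calcium influx in TRPV1-expressing cells, kinetic read (ex 480/em 520 nm). Compound added and read 3 min for agonist activity, followed by capsaicin at EC20 final and 2 min further read for enhancement.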
# TRPML1 inh: qHTS for Inhibitors of the Human Mucolipin Transient Receptor Potential 1 (TRPML1). Mucolipin-1 (Homo sapiens), Q9GZU1. TRPML1-inducible cells, Ca2+ dye fluorescence, FDSS; active compounds read low; inhibition of EC80 agonist-evoked calcium signal. activity change, negative = inhibition, % (no concentration beside the values). actives 0.02% (n = 390,000); in the data active = activity change below about -50%; inconclusive = between about -30% and that limit;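 also: stimulus is agonist 54-4 at its EC80 concentration; % is scaled to controls: 0 for no effect and ±100 for the full control effect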
#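 Calcium fluorescence in TRPML1-DL cells induced overnight with Tet: a 110 s read after compound pin addition, then a 110 s antagonist read after challenge with 54-4 at 4 uM final (EC80).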
# * = called active by the depositor; ? = inconclusive; . = not tested or not shown; ! = not confirmed by another sample. A selection: hits, their analogues and other compounds. The true share with any hit is near 0.99%.
SMILES,TRHR ag,TRPML1 ag,TRPV1 potentiator,TRHR enhancer,TRPV1 agonist,TRPML1 inh
CCN1C(=O)c2ccccc2Sc2ccc(C(=O)NCCCN3CCOCC3)cc21,-0.7,0.0,-1.7,31.6*,2.8,-12.3
O=S(=O)(c1ccc(Cl)cc1)N1CCN(C2CCN(Cc3ccccc3)CC2)CC1,-0.5,0.9,-4.7,15.0,-1.5,-10.4
COc1cccc(NC(=O)Cc2c(O)c3ccccc3[nH]c2=O)c1,1.1,0.0,-11.2,30.6*,-1.0,58.9
CCCCCCc1cc2cc(/C(N)=N/NC(=O)c3ccncc3)c(=O)oc2cc1O,122.1*,?,-6.1,27.8,?,-1.3
Nc1ccc(Oc2ccc(F)cc2)nc1,0.4,2.0,-6.1,33.9*,2.0,-4.8
NNC(=O)CNC(c1ccccc1)c1cc(Br)ccc1NC(=O)CCN1CCOCC1 (stereo not given),-0.9,0.2,-4.5,35.9*,-3.8,5.2
O=C(CCl)c1ccc2c(c1)CCCC2,.,1.3,.,.,.,.
c1ccc(C2=NN(c3ccccc3)CC2)cc1,0.8,0.1,-6.2,-1.3,6.6,7.4
O=C(Nc1ccc(F)cc1)c1oc2ccccc2c1NC(=O)C1CC1,0.0,2.1,-10.8,-0.4,81.5*,9.3
COc1ccc(NC(=O)c2oc3ccccc3c2NC(=O)COc2ccc(F)cc2)c(OC)c1,0.3,-0.7,.,38.7*,.,7.9
S=C(NCCc1c[nH]c2ccccc12)NC1CC1,-0.4,0.4,16.1,32.5*,0.4,-9.2
CC(C)(C)c1ccc(C(=O)Nc2cccc(-n3cnnn3)c2)cc1,0.2,0.1,-1.1,-0.4,80.2*,8.1
C=CCN1C=CC(=C/C=C(/C#N)C(=O)OCC)C=C1,37.0*,?,-21.0,0.5,19.4,17.8
Clc1ccc(CN(CC2CCCO2)C(c2cccs2)c2nnnn2C2CCCC2)cc1 (stereo not given),-0.4,53.8*,-10.2,4.2,-1.9,-3.2
COc1ccc(CN(C(=O)c2snc(C(N)=O)c2N)C(C(=O)NC2CCCC2)c2cc(OC)ccc2OC)cc1 (stereo not given),-0.7,-0.8,3.6,34.4*,3.4,-3.0
CC(=O)Oc1ccc2c(c1)Oc1cc(OC(C)=O)ccc1C21OC(=O)c2ccccc21,105.6*,112.8*,12.3,-19.5,140.0*,-21.1
CC1=[N+](C)c2ccc3ccccc3c2C1(C)C,-1.0,0.3,24.3,35.2*,-2.5,-8.5
O=C(COC(=O)c1ccc(O)cc1O)Nc1cccc2ccccc12,-0.2,3.8,-14.0,35.1*,1.9,10.9
C/C=C(\C)NNC(=O)Cc1ccc(OC)cc1,.,-0.8,.,.,.,.
O=C(NCc1ccccc1)C1CCCN(S(=O)(=O)c2ccc(F)cc2)C1 (stereo not given),-0.2,0.2,0.6,36.0*,4.6,3.0
COc1ccc2nc(N3CCCC3)c(C#N)cc2c1,20.4,14.2,0.5,-1.7,20.6,-7.6
O=S(=O)(c1ccccc1C(F)(F)F)N1CCN(c2nc(-c3cccs3)nc3ccccc23)CC1,.,0.0,.,.,.,.
CCCCN1CC[C@H]2C=CC[C@@H](C(=O)NCc3cccnc3)[C@H]2C1=O,.,-0.1,.,.,.,.
O=C(c1cc2ccccc2oc1=O)N1CCCC1,1.2,0.3,-0.5,2.3,1.8,-14.2
CC[N+](CC)(CC)c1ccc(/C=C/c2ccc3ccccc3n2)cc1,.,-0.7,.,.,.,.
SMILES,TRHR ag,TRPML1 ag,TRPV1 potentiator,TRHR enhancer,TRPV1 agonist,TRPML1 inh
CCOc1ccccc1C1CC(=O)NC(SCC)=C1C#N (stereo not given),-1.6,0.4,-13.3,33.5*,5.8,-7.7
NC(=O)CSC1=N/C(=C\c2ccco2)C(=O)N1c1ccc(OC(F)F)cc1,0.2,1.3,10.4,1.2,1.8,4.4
NC(=O)c1oc2ccccc2c1NC(=O)C1CCCCC1,0.2,-0.8,-13.7,37.9*,23.1,4.1
Cc1ccc(-c2nnn(CC(=O)N(CCN3CCOCC3)C(C(=O)NC(C)(C)C)c3ccc(C)o3)n2)cc1 (stereo not given),-0.1,1.1,?,36.6*,13.3,9.1
Oc1ccc(COC2CCCC2)c2cccnc12,0.5,.,.,5.6,.,.
CCOc1ccccc1C(=O)Nc1c(C(=O)Nc2ccc(F)cc2)oc2ccccc12,0.6,0.0,.,43.2*,.,28.1
COc1cccc(/C=c2/[nH]c(=O)/c(=C\c3cccc(OC)c3OC)[nH]c2=O)c1OC,.,-0.6,.,.,.,.
O=C(Nc1cc(F)ccc1F)c1cnn2c1NC(=C1CC1)C=C2C(F)F,.,-0.4,.,.,.,.
CCOC(=O)/C(C#N)=C/C=C1/C=CC=CN1C,2.5,1.6,13.2,0.0,0.9,45.6
COC(=O)c1ccc(C)c(NC(=O)c2nn(C)c(=O)c3ccccc23)c1,-0.1,1.0,7.8,-1.7,-2.8,0.7
CCS(=O)(=O)N1CCN(c2ccccc2)CC1,-0.5,-0.6,?,32.3*,1.2,-7.9
COc1ccc(NS(=O)(=O)c2cc(NC(=O)c3cnc(C)cn3)ccc2N2CCCC2)cc1,0.6,0.3,-25.9,2.2,?,-12.2
O=C(CSc1ccc(Cl)cc1)c1ccco1,-0.4,0.3,9.1,35.6*,1.3,-1.1
CCCN1CCN(CCCNC(=O)c2cc3c(s2)-c2ccccc2OC3)CC1,0.2,-0.6,4.2,37.1*!,1.0,12.9
Cc1nn(Cc2ccc(Br)cc2)c(C)c1NC(=O)c1nn(C)cc1Cl,-0.6,-0.8,-3.6,30.9*,-1.4,-5.3
C=C1C=C(C(F)F)n2ncc(C(=O)Nc3ccc(N(CC)CC)cc3)c2N1,.,-1.0,.,.,.,.
COC(=O)c1cccc(NC(=O)c2nn(C)c(=O)c3ccccc23)c1,-0.3,0.6,5.3,39.7*,1.6,-3.1
Cc1cccc(NC(=O)CCn2nc(C)c3c(C)n(-c4ccccc4)nc3c2=O)c1C,-0.4,-0.7,.,3.9,.,5.2
CCC(Cn1nnc2ccccc2c1=O)NC(=O)Nc1ccc(C)c(C)c1 (stereo not given),-0.4,0.0,.,-13.1,.,-69.1*
